# Assay outcomes (PubChem BioAssay)
# AID504770 = E. coli YBA685 growth inhibition, screen for V. cholerae RctB inhibitors | E. coli YBA685 rctB-dependent plasmid, OD600 growth, 3 h; hits give low values | z-score (test concentration not listed) | 130,000 compounds, 0.27% hits | AID 504770; in the data active = z-score below about -2, passing the limit was not always enough
# Mtb MbtI inh = MbtI salicylate synthase inhibition; purified MbtI enzyme, fluorescence intensity read-out; inhibition, % (concentration not given with the values); 100,000 compounds, 0.89% hits; AID 493033; in the data active = inhibition mostly above about 56%, no sharp cut-off; inactive = mostly below about 77%
# Target sequence (P9WFX0 whole entry, looked up): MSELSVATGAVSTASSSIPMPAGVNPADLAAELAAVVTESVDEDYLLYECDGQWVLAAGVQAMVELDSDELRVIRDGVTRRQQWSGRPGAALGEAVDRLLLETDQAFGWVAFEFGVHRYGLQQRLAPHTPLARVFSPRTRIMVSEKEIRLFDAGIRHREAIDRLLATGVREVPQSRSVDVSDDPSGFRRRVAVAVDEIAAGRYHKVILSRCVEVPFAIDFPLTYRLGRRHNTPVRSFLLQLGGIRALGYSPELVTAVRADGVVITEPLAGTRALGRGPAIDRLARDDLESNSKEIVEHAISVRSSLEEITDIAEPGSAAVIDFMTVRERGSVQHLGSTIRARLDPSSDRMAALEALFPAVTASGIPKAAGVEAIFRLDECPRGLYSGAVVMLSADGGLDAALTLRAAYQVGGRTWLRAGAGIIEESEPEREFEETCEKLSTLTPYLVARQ
# Mtb MenB inh = inhibitors of Mycobacterium tuberculosis MenB enzyme; P9WNP5; MenB enzyme assay, absorbance read-out; inhibition, % (concentration not given with the values); 100,000 compounds, 0.43% hits; in the data active = inhibition above about 21%, passing the limit was not always enough
# Polio RdRp inh = inhibitors of poliovirus RNA polymerase binding and polymerization; P03300; poliovirus polymerase elongation, fluorescence polarization; hits give low values; % elongation, % (compound at 16.7 µg/mL); 150,000 compounds, 0.66% hits; in the data active = % elongation below about 90%
# Numbers without * were called inactive; x = not tested or not shown. Sampled rows, rich in hits. Any-hit rate of the full collection: about 1.4%.
SMILES,AID504770,Mtb MbtI inh,Mtb MenB inh,Polio RdRp inh
COC(=O)c1c(-c2cccs2)csc1NC(=O)COc1ccc(C)cc1,x,x,x,96.0
Cc1[nH]c2ccc(C(=O)NN)cc2c1C,1.55,-1.2,-54.4,104.0
CCOC(=O)c1c(NC(=O)c2cc(-c3cccc(OC)c3)on2)sc(C)c1C,-0.9,46.3,-8.5,102.0
CC(C)OC1(O)C(=O)c2ccccc2C(=O)C1(O)OC(C)C (stereo unspecified),-1.05,x,-18.7,9.0*
COC(=O)c1c(-c2cccs2)csc1NC(=O)c1ccc(Cl)cc1,x,x,x,67.0*
NC(=O)C1CCN(C(c2ccc(F)cc2)c2nnc(-c3ccccc3)o2)CC1 (stereo unspecified),0.5,-19.1,-12.4,102.0
Cc1cc(C)c(C(=O)O)c(Cl)n1,1.55,0.3,-25.6,80.0*
CCc1cc(=O)oc2c(C)c(OCC(=O)Nc3ccc4c(c3)OCO4)ccc12,-0.7,6.8,-19.9,80.0*
CCc1ccc(CN2CCN(CC)CC2)cc1,0.85,0.9,34.6*,102.0
CC(C)c1cccc(C(C)C)c1O,x,-7.9,-9.4,100.0
c1ccn2c(c1)nc1c2nc2ccccn21,-0.55,77.4,-18.1,101.0
C=CCn1cnc2c1c(=O)[nH]c(=O)n2C,0,-0.1,-0.5,103.0
CCOc1ccc(-c2cc(C(F)(F)F)c(C#N)c(SCC)n2)cc1,-0.3,51.1,-22.0,103.0
CN(C)CCn1c(=O)c2[nH]cnc2n(C)c1=O,0.7,-0.2,-1.6,104.0
Ic1ccc(Nc2nc3nonc3nc2N/N=C\c2ccco2)cc1,-0.15,1.6,28.9*,99.0
c1ccc(-c2nc(NC3CCCCC3)s[n+]2-c2ccccc2)cc1,0.6,90.9*,x,100.0
O=C(CCC1CCCCC1)Nc1c[nH]c(=O)[nH]c1=O,-2.15*,-5.0,0.0,102.0
COc1cccc(N2C(=O)CN=C2Nc2nc(C)cc(C)n2)c1,1.25,x,-7.8,107.0
CCOc1ccc(C(=S)N(C)C)cc1,0.7,78.5*,-15.9,100.0
Cc1n[nH]c(=O)c(C#N)c1C,0,57.0,-11.7,x
CCc1cccc(NC(=O)CCS(=O)(=O)c2ccc3c(c2)SCC(=O)N3)c1,-1,-10.4,-18.1,102.0
CCOC(=O)c1c(-c2ccccc2)csc1NC(=O)c1cc(-c2cccc(OC)c2)on1,x,x,x,71.0*
COc1ccc(-c2noc(-c3ccc(NC4CCCC4)c([N+](=O)[O-])c3)n2)cc1OC,x,x,x,79.0*
Cc1cc(C)c2c(-n3cccc3)n[nH]c2n1,-0.9,x,x,x
O=c1c(=NNc2nn[nH]n2)c(=O)c2ccccc12,-1.45,16.4,-474.0,-20.0*
SMILES,AID504770,Mtb MbtI inh,Mtb MenB inh,Polio RdRp inh
COc1ccc(OC)c(S(=O)(=O)Nc2cccc(-c3ccc(N4CCCCC4)nn3)c2)c1,x,x,x,85.0*
Cc1ccsc1C(N)=S,-0.8,6.0,-20.2,103.0
O=c1[nH]nc(SCc2ccccc2)c(=O)[nH]1,0.05,0.8,x,x
CCOC(=O)N1CCN(c2cnn(-c3nc4ccccc4s3)c(=O)c2Cl)CC1,1.15,-1.6,x,x
O=C(O)CCc1ccc2c(c1)OCCO2,-0.3,-0.7,-12.2,103.0
Oc1cc(OCc2cccc(C(F)(F)F)c2)ccc1-c1ccn[nH]1,-0.35,x,x,x
Cn1cccc1C(=O)NC(=O)CSc1nc2ncc(Cl)cc2[nH]1,-1.05,-4.0,-27.8,103.0
O=S(=O)(NCc1csc(-c2cccs2)n1)c1ccccc1,0,x,x,x
COc1nc(C)cc(C)c1C(=O)O,-0.15,x,x,x
O=C(O)CCC(=O)c1ccc(I)cc1,1.5,4.2,x,101.0
O=C(c1cccs1)N1CCN(C/C=C/c2ccccc2)CC1,-0.15,-7.4,42.6*,101.0
COC(=O)C(N)C12CC3CC(CC(C3)C1)C2 (stereo unspecified),0.3,3.1,17.2,101.0
Cc1nn(-c2ccccc2)c2sc(C(=O)C(C#N)c3ccc4ccccc4n3)cc12 (stereo unspecified),1.7,-1.5,-19.3,102.0
Cc1ccc(S(=O)(=O)N(CC(=O)O)C2CCCCCC2)cc1,-0.5,-8.0,-14.2,96.0
COc1ccc2c(c1)Cc1sc(NC(=O)c3cccc(Cl)c3)nc1-2,x,x,x,63.0*
N#CC1=C(SCc2ccccc2)SC(c2ccccc2O)NC1=O (stereo unspecified),-3.4*,21.4,-1.2,102.0
S=C(c1ccc(Br)cc1)N1CCCC1,-1.6,x,-6.7,103.0
Fc1ccc(-c2cn3cccnc3n2)cc1,0.8,x,x,x
Nn1c(SCC(=O)NCc2ccc3c(c2)OCO3)nncc1=O,-0.6,-1.4,-46.8,100.0
Cc1cc(OC(=O)c2cc(-c3ccc4c(c3)OCCO4)on2)ccc1Cl,x,x,x,-17.0*
CCn1c(=O)[nH]c2ccc(S(=O)(=O)N(C)C)cc21,0.85,1.1,18.7,103.0
COc1cccc(N2C(=O)CC(n3nc(Nc4cccc(C)c4)sc3=S)C2=O)c1 (stereo unspecified),1.25,98.8*,-0.1,101.0
O=C1C=CC(=O)N1c1cccc(Cl)c1,-4.05*,100.5*,4.2,103.0
COc1ccc2c(c1)Cc1sc(NC(=O)c3ccc(Cl)cc3)nc1-2,x,x,x,88.0*
CCC1CCCCN1CCCNC(=O)c1cn(C)c2ccc(S(=O)(=O)N(C)C3CCCCC3)cc2c1=O (stereo unspecified),x,x,x,30.0*
SMILES,AID504770,Mtb MbtI inh,Mtb MenB inh,Polio RdRp inh
C=CCn1c(C2COc3ccccc3O2)n[nH]c1=S (stereo unspecified),0.65,97.8*,-22.4,100.0
Cc1ccc(Cl)cc1NC(=O)Nc1cn(CC(C)C)c(=O)c2ccccc12,x,x,x,69.0*
COCCCNC(=O)CCC(=O)NNc1nc2ccccc2c2nc(C)nn12,x,x,x,24.0*
Cc1ccc(S(=O)(=O)N(C)C)cc1,-0.55,-3.5,x,101.0
COC(=O)C(C)Sc1ncnc2sc(C)c(C)c12 (stereo unspecified),-0.65,-12.2,1.0,101.0
CCN1C(=O)c2cccc3c(S(=O)(=O)Nc4ccc(C)cn4)ccc1c23,-0.05,x,x,x
NC(=O)CCSc1nnc(SCC(=O)c2ccccc2)s1,-1.05,x,x,x
O=C(O)c1ccc(C(=O)O)c(C(=O)c2ccccc2)c1,0.7,x,x,x
CN(C)S(=O)(=O)c1ccc(/C(O)=C2\C(=O)C(=O)N(Cc3cccnc3)C2c2cccnc2)cc1 (stereo unspecified),1.2,1.5,34.4*,102.0
CCOC(=O)c1ccc(C(=S)N2CCCC2)cc1,0.45,77.3*,-7.6,69.0*
O=C(Nc1ccnn1Cc1ccc(Br)cc1)[C@@H]1CCCN1C(=O)c1cccs1,1.95,9.0,-36.0,100.0
NC(=S)c1sccc1CS(=O)c1ccc(Cl)cc1 (stereo unspecified),-0.7,58.6*,1.6,107.0
O=C(Cc1ccccc1)Nc1sc2c(c1C(=O)Nc1ccccc1)CCCCC2,x,x,x,100.0
Cc1ccc(S(=O)(=O)N(O)c2ccc(Cl)cc2)cc1,0.25,82.5*,x,99.0
